Laboratory results reported in PubChem BioAssay (NCATS).
Activity calls are given as the source filed them. Calls follow the shape of the dose curve; as a rule, active = well fitted activation curve with a large enough effect; inconclusive = small, poorly fitted or top-dose-only effect; inactive = no such curve, though single readings can be large or run the other way.

The compounds below were run against Cytochrome P450 3A4 (Homo sapiens) (UniProt P08684) (assay: qHTS Assay for Activators of Cytochrome P450 3A4 (AID 885; also: nearly all actives have a fitted effect of over 65% in size)). Conditions: recombinant CYP3A4, Luciferin-PPXE luminescence, 60 min; series mostly up to 57.1 µM; activity change, positive = activation: at the top concentration.
Cytochrome P450 3A4 (Homo sapiens), sequence (P08684 whole entry, looked up): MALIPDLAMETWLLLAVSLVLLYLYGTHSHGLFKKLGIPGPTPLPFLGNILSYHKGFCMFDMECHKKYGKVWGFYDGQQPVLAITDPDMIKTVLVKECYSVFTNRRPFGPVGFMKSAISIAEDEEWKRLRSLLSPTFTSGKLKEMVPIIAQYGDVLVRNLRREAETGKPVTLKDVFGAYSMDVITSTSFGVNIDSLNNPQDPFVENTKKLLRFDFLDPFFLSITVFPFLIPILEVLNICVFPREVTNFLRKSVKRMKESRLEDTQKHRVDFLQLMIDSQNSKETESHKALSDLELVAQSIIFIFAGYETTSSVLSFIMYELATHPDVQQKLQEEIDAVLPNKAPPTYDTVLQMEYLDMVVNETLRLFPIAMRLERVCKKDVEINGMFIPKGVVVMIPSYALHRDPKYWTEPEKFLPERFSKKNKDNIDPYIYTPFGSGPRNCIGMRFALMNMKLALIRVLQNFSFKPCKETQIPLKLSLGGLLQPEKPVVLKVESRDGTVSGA
In short: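 Quantitative HTS format: compounds preincubated with 20nM human CYP3A4 and Luciferin-PPXE substrate at KM, reaction started by NADPH regeneration, stopped after 60 min, luciferase luminescence read 20 min later.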

Activity change, positive = activation, inactive:
CCOC(=O)N/N=C1/C[C@@H](O)[C@@H](O)[C@@H]2[C@@H]3C(=O)N(Cc4ccc5c(c4)OCO5)C(=O)[C@H]3CC[C@H]12 -58.6% [at 11.4 µM]
CO[C@@H]1COC(=O)C/C=C\[C@@H](C)COC(=O)[C@H](Cc2ccccc2)NC(=O)C/C=C\[C@H]1C -39.1% [at 11.4 µM]
Clc1ccc(C2[C@H]3CN(Cc4ccc(-c5ccccc5)cc4)[C@H](c4ccccc4)C34CC2(c2cccnc2)C4)cn1 (some centres undefined) -52%
COC(=O)c1ccc(C23CC4(C2)[C@H](CN(C)[C@@H]4c2ccccc2)C3c2ccc(C(F)(F)F)cc2)cc1 (some centres undefined) -50.5%
Cn1c(=O)cc(N)n(Cc2ccccc2)c1=O -51.2%
N#Cc1ccc(C23CC4(C2)[C@H](CN(P(=O)(c2ccccc2)c2ccccc2)[C@@H]4c2ccccc2)C3c2ccc(Cl)nc2)cc1 (some centres undefined) -56.6%
Cn1c(N)c(C(=O)COC(=O)c2cc(C(F)(F)F)nc3ccccc23)c(=O)n(Cc2ccccc2)c1=O -46.7%
CO[C@H]1COC(=O)[C@H](C)COC(=O)[C@@H](Cc2ccccc2)NC(=O)C/C=C\[C@H]1C -39.6% [at 11.4 µM]
CC(C)CO/N=C1/C[C@@H](O)[C@@H](O)[C@@H]2[C@@H]3C(=O)N(Cc4ccc5c(c4)OCO5)C(=O)[C@H]3CC[C@@H]12 -50.2% [at 11.4 µM]
COc1ccc(COC(=O)N/N=C2/C[C@@H](O)[C@@H](O)[C@@H]3[C@H]4C(=O)N(c5ccc(F)cc5F)C(=O)[C@@H]4CC[C@H]23)cc1 -51.6% [at 11.4 µM]
Clc1ccc(C2[C@H]3CN(Cc4ccc(-c5ccccc5)cc4)[C@H](c4ccccc4)C34CC2(c2ccccc2)C4)cn1 (some centres undefined) -41.8%
CCN1C(=O)[C@H]2[C@H]3[C@H](O)[C@H](O)C/C(=N/OC[C@@H](C)[C@H](OCc4ccccc4)C(C)C)[C@@H]3CC[C@@H]2C1=O -44.7% [at 11.4 µM]
COC(=O)c1ccc(C23CC4(C2)[C@H](CN(CC2CCCCC2)[C@@H]4c2ccccc2)C3c2ccc(C(F)(F)F)cc2)cc1 (some centres undefined) -54.9%
COC(=O)[C@@H]1C[C@H]2CC[C@H](O)C[C@H]2N1Cc1ccc(-c2ccccc2)cc1 -46.3%
